Sampled rows, rich in hits. Any-hit rate of the full collection: about 19%.
SW480 rerep = DNA re-replication induction in SW480 cells; Potency, µM (highest dose often 46.1 µM), hits mostly activators; 340,000 compounds, 1.8% hits; AID 624297; SW480 DNA re-replication, Hoechst DNA content imaging, 48 h; further: nearly all actives have a fitted effect of over 55% in size
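SW480 cells exposed to compounds for 48 hr at 37 C, 5% CO2, then Hoechst-stained 40 min. Nuclear DNA content imaged by fluorescence scanning (405 nm excitation, 500-530 nm emission); re-replication scored as increased high-intensity nuclei.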
IL-1B inflam inh = inflammasome signaling inhibition, IL-1 beta readout. THP-1 LPS/ATP IL-1B secretion, AlphaLISA, 16 h; hits give low values. activity change, % at 57.5 µM. 360,000 compounds, 4.7% hits. AID 743279; in the data active means activity change below about -50%; inconclusive means mostly about -30% to -49%
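THP-1 cells pretreated 1 hr with compounds (up to 57.5 uM final), then stimulated with LPS (250 ng/mL final) plus ATP (1.25 mM final); secreted IL-1B measured by AlphaLISA after 16 hr, decreased signal indicating inhibition.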
MCF10A rerep = inducers of DNA re-replication in MCF 10A breast cells; MCF 10A DNA re-replication, Hoechst nuclear intensity, 48 h; AID 624296; 350,000 compounds, 2.9% hits; Potency, µM (highest dose often 46.1 µM), hits mostly activators; further: nearly all actives have a fitted effect of over 50% in size
DT40 TDP1 CPT = growth inhibition of DT40 Tdp1-/-;hTDP1 cells with camptothecin (screen for TDP1 inhibitors); AID 686979; 420,000 compounds, 12% hits; Potency, µM (series often up to 46.2 µM), actives largely listed as inhibitors; chicken DT40 Tdp1-/-;hTDP1 cells + 20 nM CPT, ATP luminescence, 48 h; further: nearly all actives have a fitted effect of over 55% in size
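Chicken DT40 Tdp1-/- cells stably complemented with human TDP1 were seeded at 400 cells/well in medium containing 20 nM camptothecin, exposed to pin-transferred compounds, and grown at 37 °C for at least 48 hr. Viability was read as ATP luminescence.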
Chronic BCR inh = chronic active BCR signaling inhibition. ABC-DLBCL IkBa-CBG/CBR reporter, luminescence ratio, 4 h. Potency, µM (series often up to 46.1 µM), usual class: inhibitors. 340,000 compounds, 0.05% hits. AID 493014; active means well fitted inhibition curve with a large enough effect in the signal ratio, with a control signal flat, not every such curve was filed as active; inconclusive means small, poorly fitted or top-dose-only effect, or effect the other way, or a change in a side signal; the % refers to the signal ratio
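Doxycycline induced both beetle luciferases in TMD8 lymphoma cells; IKK-driven degradation limits the IkappaBalpha-fused green signal, while red luminescence normalises for cell number and nonspecific effects. Compounds tested up to 46 uM, 4 hrs.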
DT40 TDP1 no CPT = qHTS for Inhibitors of human tyrosyl-DNA phosphodiesterase 1 (TDP1): qHTS in cells in absence of CPT | DT40 Tdp1-/- hTDP1 cells, no CPT, ATP luminescence, 48 h | Potency, µM (top dose mostly 46.2 µM), hits mostly inhibitors | 420,000 compounds, 15% hits; further: nearly all actives have a fitted effect of over 55% in size
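Chicken DT40 Tdp1-/- cells stably complemented with human TDP1 were seeded at 400 cells/well with DMSO in place of 20 nM camptothecin. After compound pinning, cells grew at least 48 hr at 37 °C; viability read by CellTiter-Glo luminescence.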
Each line names hits and unclear results; the compound was inactive in the other large screens. Unless noted, the call rests on the fitted dose curve; in most records, active means well fitted curve in the direction sought with a large enough effect; inconclusive means small, poorly fitted or top-dose-only effect, or another doubt; inactive means no such curve, though single readings can be large; an effect the other way counts as inactive or inconclusive.

CCCc1cc(=O)oc2cc(OCC(=O)N3CCN(C(=O)C4COc5ccccc5O4)CC3)ccc12 (stereo not given)	DT40 TDP1 CPT inconclusive, DT40 TDP1 no CPT 5.8µM
Cc1oc2ccc(O)c(CN3CCN(C)CC3)c2c1C(=O)Nc1ccc(C(C)C)cc1	DT40 TDP1 CPT 16µM, DT40 TDP1 no CPT 21µM (no result: SW480 rerep, IL-1B inflam inh, MCF10A rerep, Chronic BCR inh)
CCN(CC)c1nc2c(c(=O)[nH]c(=O)n2C)n1CCCc1ccccc1	MCF10A rerep inconclusive, DT40 TDP1 CPT inconclusive, DT40 TDP1 no CPT 10µM
CC(C)(C)c1ccc(OCC(=O)N(Cc2cccs2)C2CCS(=O)(=O)C2)cc1 (stereo not given)	DT40 TDP1 CPT 16µM, DT40 TDP1 no CPT inconclusive
COc1cc(OC)c2c(-c3ccccc3)cc(=O)oc2c1C(CC(=O)N1CCCC1)c1ccc2c(c1)OCO2 (stereo not given)	IL-1B inflam inh inconclusive, MCF10A rerep inconclusive, DT40 TDP1 CPT inconclusive, DT40 TDP1 no CPT 21µM
Cc1ccc(C)c(N2CCN(C(=O)C3CCCN(S(=O)(=O)c4cccc5nonc45)C3)CC2)c1 (stereo not given)	DT40 TDP1 CPT 9.2µM, DT40 TDP1 no CPT 6.5µM (no result: SW480 rerep, IL-1B inflam inh, MCF10A rerep, Chronic BCR inh)
COc1cccc(CNC(=O)c2c(OC)cc(=O)n3c2CCN(C(=O)C2CC=CCC2)CC3)c1 (stereo not given)	none (no result: SW480 rerep, IL-1B inflam inh, MCF10A rerep, Chronic BCR inh)
O=C1NC[C@H](Cc2ccc(O)cc2)N(C[C@H]2CCCN2C[C@H](Cc2ccc(O)cc2)N2C[C@H](Cc3ccc(O)cc3)N(CCc3ccccc3)C(=O)C2=O)C1=O	none (no result: SW480 rerep, MCF10A rerep, Chronic BCR inh)
CN1CC(=O)N2C(c3ccc(Cl)cc3)c3[nH]c4ccccc4c3C[C@H]2C1=O (stereo not given in full)	SW480 rerep inconclusive, DT40 TDP1 CPT 14.6µM, Chronic BCR inh inconclusive, DT40 TDP1 no CPT inconclusive
COc1ccc(N2CCN(C(=O)c3cc(=O)c4cc(C)cc(C)c4o3)CC2)cc1	IL-1B inflam inh -77, DT40 TDP1 CPT 13µM, DT40 TDP1 no CPT inconclusive
CC(C)n1c(-c2ccc(N(C)C)cc2)nc2ccccc21	DT40 TDP1 CPT 29µM, DT40 TDP1 no CPT 11µM
COc1cccc(OCC(O)CN2CCN(C)CC2)c1 (stereo not given)	none
Cc1ccccc1C(=O)OCc1cc(=O)n2nc(C3CC3)sc2n1	none (no result: SW480 rerep, IL-1B inflam inh, MCF10A rerep, Chronic BCR inh)
COc1ccc(COCC(O)CN2CCC(CN3C(=O)c4cccc5cccc(c45)C3=O)CC2)cc1OC (stereo not given)	IL-1B inflam inh -88, DT40 TDP1 CPT inconclusive, Chronic BCR inh inconclusive, DT40 TDP1 no CPT 21µM
COc1ccc(CN2CCN(Cc3ccc(C(F)(F)F)cc3)CC2)c(OC)c1	SW480 rerep 16µM, DT40 TDP1 CPT 21µM, DT40 TDP1 no CPT 15µM
CC(C)COc1ccc(C(=O)OCCN2CCCCC2)cc1	MCF10A rerep inconclusive
CN(C)c1ccc(-c2nc3ccccc3n2C)cc1	SW480 rerep inconclusive, IL-1B inflam inh -66, DT40 TDP1 CPT 13µM, Chronic BCR inh inconclusive, DT40 TDP1 no CPT 13µM
COc1cccc(-c2nn3c(-c4ccccn4)nnc3s2)c1	DT40 TDP1 CPT inconclusive, Chronic BCR inh inconclusive, DT40 TDP1 no CPT inconclusive (no result: IL-1B inflam inh)
CCC(C)c1ccccc1NC(=O)CN(C)CCOc1ccc(Cl)cc1 (stereo not given)	SW480 rerep inconclusive, IL-1B inflam inh -77, MCF10A rerep inconclusive, DT40 TDP1 CPT inconclusive, DT40 TDP1 no CPT 23µM
O=C(C1CCN(S(=O)(=O)c2cccc3nonc23)CC1)N1CCN(c2cccc(Cl)c2)CC1	DT40 TDP1 CPT 26µM, DT40 TDP1 no CPT 15µM (no result: SW480 rerep, IL-1B inflam inh, MCF10A rerep)
COC(=O)[C@]12CCCCC=C1N(Cc1cccc3ccccc13)C(=O)[C@H](CC(=O)NCCc1ccccc1OC)C2	DT40 TDP1 CPT inconclusive, DT40 TDP1 no CPT inconclusive (no result: SW480 rerep, MCF10A rerep, Chronic BCR inh)
Cc1cc(C(=O)N/N=C2\CC(=O)c3ccccc32)c(C)n1-c1ccccc1	SW480 rerep inconclusive, MCF10A rerep inconclusive, Chronic BCR inh inconclusive, DT40 TDP1 no CPT inconclusive
CN(C)C(CNC(=O)c1cccc(S(=O)(=O)N2CCN(c3ccc(F)cc3)CC2)c1)c1ccccc1 (stereo not given)	SW480 rerep inconclusive, IL-1B inflam inh -74.2, MCF10A rerep inconclusive, DT40 TDP1 CPT 14.6µM, DT40 TDP1 no CPT 9.2µM (no result: Chronic BCR inh)
O=C(N/N=C/c1ccccn1)c1cccc([N+](=O)[O-])c1	SW480 rerep inconclusive, IL-1B inflam inh -96, DT40 TDP1 CPT inconclusive, Chronic BCR inh inconclusive, DT40 TDP1 no CPT 16µM
COC(=O)C1=C(C(=O)OC)[C@@H]2N(Cc3ccccc3)c3ccccc3[C@@]23C[C@@H](C(=O)OC)N(C(=O)NC(C)(C)C)C3=N1	DT40 TDP1 CPT inconclusive (no result: Chronic BCR inh)
O=C(Nc1ccc(S(=O)(=O)N2CCOCC2)cc1)c1ccccc1F	none
CCCCNC(=O)CCc1nc2cccnc2n1Cc1ccccc1	none
CCN(CC)S(=O)(=O)c1ccc2[nH]c(=O)cc(C(=O)Nc3ccc(C)c(S(=O)(=O)N(CC)CC)c3)c2c1	DT40 TDP1 CPT inconclusive, DT40 TDP1 no CPT 23µM

From PubChem BioAssay
